In the supplement of paper PMC12819154, “High-throughput peptide-centric local stability assay extends protein–ligand identification to membrane proteins, tissues and bacteria” (Nature Structural & Molecular Biology, 2025) one finds log2 fold change data, which are given here for eleven targets.

UniProt Q15418, sequence (Q15418 whole entry): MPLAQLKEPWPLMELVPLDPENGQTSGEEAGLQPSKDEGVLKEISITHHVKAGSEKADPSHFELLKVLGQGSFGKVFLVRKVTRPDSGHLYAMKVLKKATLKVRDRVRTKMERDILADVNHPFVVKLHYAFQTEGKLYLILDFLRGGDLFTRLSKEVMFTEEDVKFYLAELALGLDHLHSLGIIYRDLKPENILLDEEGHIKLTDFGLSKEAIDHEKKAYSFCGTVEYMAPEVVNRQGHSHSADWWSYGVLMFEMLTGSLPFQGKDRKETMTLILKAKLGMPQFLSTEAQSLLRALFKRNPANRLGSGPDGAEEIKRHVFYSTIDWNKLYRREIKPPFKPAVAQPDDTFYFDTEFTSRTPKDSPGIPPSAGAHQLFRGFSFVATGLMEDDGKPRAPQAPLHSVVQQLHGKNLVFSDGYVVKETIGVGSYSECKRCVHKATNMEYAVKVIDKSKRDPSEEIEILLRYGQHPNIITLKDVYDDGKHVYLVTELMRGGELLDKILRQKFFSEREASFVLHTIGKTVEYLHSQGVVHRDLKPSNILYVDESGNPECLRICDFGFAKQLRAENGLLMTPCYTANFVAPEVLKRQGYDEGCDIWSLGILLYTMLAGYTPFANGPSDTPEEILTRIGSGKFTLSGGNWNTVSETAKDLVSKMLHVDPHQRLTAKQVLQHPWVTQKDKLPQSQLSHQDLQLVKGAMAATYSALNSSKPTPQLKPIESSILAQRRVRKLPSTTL
UniProt Q9P2K8, sequence (Q9P2K8 whole entry): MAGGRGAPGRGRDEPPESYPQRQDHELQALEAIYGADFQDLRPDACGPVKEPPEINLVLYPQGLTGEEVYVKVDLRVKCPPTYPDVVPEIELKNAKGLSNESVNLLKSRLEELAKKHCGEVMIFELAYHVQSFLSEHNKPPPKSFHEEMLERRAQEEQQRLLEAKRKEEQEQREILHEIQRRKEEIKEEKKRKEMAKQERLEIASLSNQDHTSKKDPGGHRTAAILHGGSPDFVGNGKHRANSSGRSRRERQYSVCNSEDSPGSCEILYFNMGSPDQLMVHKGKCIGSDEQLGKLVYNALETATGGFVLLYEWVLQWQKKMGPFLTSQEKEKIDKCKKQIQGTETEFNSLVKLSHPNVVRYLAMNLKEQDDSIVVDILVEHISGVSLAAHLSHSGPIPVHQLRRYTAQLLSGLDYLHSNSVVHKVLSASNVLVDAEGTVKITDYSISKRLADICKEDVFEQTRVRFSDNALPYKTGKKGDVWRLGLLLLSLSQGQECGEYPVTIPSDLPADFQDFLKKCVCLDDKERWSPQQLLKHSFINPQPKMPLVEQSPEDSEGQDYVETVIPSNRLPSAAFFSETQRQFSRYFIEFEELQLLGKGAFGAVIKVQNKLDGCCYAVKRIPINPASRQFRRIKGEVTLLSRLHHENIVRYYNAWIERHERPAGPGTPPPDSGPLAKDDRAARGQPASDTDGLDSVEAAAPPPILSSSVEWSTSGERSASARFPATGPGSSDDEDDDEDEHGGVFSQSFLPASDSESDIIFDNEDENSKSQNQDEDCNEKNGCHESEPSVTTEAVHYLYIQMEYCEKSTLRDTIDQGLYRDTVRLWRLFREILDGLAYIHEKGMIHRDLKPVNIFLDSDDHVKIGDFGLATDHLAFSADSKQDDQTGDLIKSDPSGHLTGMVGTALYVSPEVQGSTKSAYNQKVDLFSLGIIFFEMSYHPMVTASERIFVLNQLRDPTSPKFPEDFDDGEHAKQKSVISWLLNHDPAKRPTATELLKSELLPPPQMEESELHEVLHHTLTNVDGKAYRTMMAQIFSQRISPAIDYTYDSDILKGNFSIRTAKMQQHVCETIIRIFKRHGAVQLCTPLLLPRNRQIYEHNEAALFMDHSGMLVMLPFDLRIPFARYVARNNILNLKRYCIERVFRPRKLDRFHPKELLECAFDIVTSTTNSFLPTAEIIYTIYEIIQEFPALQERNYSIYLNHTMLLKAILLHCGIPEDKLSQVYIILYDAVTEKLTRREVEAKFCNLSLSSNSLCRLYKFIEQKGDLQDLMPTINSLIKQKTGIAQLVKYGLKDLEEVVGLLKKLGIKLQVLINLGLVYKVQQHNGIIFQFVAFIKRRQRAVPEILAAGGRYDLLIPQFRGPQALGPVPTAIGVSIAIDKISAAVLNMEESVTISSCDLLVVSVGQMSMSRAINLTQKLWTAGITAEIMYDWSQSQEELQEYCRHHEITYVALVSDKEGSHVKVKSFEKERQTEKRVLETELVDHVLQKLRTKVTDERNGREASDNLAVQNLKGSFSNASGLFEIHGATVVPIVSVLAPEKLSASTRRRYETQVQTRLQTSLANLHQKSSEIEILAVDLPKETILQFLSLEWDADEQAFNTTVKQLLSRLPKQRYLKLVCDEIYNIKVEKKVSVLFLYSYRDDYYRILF
UniProt P36551, sequence (P36551 whole entry): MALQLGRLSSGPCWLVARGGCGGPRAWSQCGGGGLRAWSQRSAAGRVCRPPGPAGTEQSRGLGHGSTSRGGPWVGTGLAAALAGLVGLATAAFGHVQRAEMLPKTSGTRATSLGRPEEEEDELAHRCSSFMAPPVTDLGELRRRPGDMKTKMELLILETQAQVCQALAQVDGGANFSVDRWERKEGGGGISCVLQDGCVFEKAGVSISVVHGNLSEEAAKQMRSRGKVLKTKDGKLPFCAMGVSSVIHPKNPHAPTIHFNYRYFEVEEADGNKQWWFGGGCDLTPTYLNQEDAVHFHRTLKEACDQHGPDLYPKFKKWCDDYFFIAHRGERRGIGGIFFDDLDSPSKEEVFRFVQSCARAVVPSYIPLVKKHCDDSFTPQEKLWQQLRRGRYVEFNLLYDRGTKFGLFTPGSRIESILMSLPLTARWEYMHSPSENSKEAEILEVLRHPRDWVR
UniProt O00567, sequence (O00567 whole entry): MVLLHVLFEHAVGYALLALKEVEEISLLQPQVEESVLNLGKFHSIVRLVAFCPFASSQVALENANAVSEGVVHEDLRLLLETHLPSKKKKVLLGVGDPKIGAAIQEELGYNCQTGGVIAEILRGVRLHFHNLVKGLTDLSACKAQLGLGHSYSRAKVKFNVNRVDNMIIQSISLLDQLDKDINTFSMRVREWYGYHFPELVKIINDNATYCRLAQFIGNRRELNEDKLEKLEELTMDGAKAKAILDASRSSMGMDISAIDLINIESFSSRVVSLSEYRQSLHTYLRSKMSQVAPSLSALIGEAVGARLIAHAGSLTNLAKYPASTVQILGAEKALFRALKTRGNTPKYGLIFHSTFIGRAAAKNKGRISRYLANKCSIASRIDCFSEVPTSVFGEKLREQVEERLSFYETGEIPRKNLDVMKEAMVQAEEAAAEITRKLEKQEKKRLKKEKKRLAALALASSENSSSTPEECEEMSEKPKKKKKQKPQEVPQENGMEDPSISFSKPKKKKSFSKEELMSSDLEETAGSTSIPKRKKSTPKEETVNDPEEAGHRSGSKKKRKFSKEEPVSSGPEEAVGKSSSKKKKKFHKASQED
UniProt Q96GX5, sequence (Q96GX5 whole entry): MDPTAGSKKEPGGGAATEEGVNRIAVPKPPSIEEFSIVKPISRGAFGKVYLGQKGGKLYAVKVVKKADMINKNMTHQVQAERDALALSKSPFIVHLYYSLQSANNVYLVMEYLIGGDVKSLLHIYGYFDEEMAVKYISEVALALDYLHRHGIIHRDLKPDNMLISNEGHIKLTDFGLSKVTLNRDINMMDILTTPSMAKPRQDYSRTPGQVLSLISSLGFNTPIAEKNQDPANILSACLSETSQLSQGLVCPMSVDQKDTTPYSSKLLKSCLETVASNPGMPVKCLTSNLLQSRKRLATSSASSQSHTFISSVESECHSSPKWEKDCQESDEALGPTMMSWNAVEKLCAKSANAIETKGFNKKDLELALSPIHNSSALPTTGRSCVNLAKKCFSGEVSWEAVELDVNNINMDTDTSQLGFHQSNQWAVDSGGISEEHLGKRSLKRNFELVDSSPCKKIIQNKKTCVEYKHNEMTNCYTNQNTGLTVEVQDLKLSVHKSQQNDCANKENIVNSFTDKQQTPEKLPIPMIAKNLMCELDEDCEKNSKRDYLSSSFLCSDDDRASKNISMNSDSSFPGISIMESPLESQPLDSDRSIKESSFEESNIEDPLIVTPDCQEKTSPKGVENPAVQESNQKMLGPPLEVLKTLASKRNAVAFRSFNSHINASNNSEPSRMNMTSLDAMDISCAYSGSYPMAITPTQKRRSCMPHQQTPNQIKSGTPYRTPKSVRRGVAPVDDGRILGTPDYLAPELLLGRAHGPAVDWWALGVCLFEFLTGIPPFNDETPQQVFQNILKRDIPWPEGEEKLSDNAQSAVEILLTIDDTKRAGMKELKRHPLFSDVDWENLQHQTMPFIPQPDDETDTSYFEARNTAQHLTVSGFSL
UniProt Q9BUB5, sequence (Q9BUB5 whole entry, looked up): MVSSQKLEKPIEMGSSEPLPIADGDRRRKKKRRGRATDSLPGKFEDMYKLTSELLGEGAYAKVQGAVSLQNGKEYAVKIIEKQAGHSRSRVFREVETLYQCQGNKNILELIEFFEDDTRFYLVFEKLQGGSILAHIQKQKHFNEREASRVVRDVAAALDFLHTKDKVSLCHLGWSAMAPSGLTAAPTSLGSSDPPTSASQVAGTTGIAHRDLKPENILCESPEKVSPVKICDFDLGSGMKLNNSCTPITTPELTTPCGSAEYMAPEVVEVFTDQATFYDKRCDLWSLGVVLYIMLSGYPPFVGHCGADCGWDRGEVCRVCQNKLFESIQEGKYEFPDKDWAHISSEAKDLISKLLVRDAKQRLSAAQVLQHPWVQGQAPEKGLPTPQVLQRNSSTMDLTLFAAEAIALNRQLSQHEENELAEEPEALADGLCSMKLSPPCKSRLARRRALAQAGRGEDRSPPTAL

Compound in the test: CN[C@@H]1C[C@H]2O[C@@](C)([C@@H]1OC)n1c3ccccc3c3c4c(c5c6ccccc6n2c5c31)C(=O)NC4 [staurosporine]
The test can be described thus: log2 fold change of tryptic peptide abundance, ligand vs vehicle (limited proteolysis) (log2 ratio); higher = more trypsin-susceptible (destabilized). Particulars: ligand concentration: 20 uM; sample: K562 cleared lysate; digestion: 4 min, 22 C (HT-PELSA RT4min, Orbitrap Astral).
Regarding “CPOX (peptide sequence: EAEILEVLR, peptide start residue: 439) (UniProt P36551)”, the log2 fold change was -1.06.

With “UniProt Q15418 (peptide sequence: DILADVNHPFVVK, peptide start residue: 114)”, the log2 fold change was -1.43.

Consider “TAOK3 (peptide sequence: VLIDLIQR, peptide start residue: 285) (UniProt Q9H2K8)”, for which the log2 fold change is -1.49.

With “UniProt Q8NEB9 (peptide sequence: SALMPAQLFFK, peptide start residue: 614)”, the log2 fold change was -0.384.

Take “UniProt Q9BUB5 (peptide sequence: GLPTPQVLQR, peptide start residue: 382)”: the log2 fold change was 0.803.

As for “UniProt O00567 (peptide sequence: LIAHAGSLTNLAK, peptide start residue: 308)”, the log2 fold change worked out at 0.316.

As for “UniProt P51812 (peptide sequence: DILVEVNHPFIVK, peptide start residue: 120)”, the log2 fold change was -0.86.

In the case of “EIF2AK4 (peptide sequence: DLKPVNIFLDSDDHVK, peptide start residue: 848) (UniProt Q9P2K8)”, the log2 fold change is -1.33.

On to “MAST4 (peptide sequence: LTDFGLSK, peptide start residue: 209) (UniProt O15021)”, for which the log2 fold change is -0.745.

For the target “MASTL (peptide sequence: IAVPKPPSIEEFSIVKPISR, peptide start residue: 24) (UniProt Q96GX5)”, the log2 fold change is -1.05.

On to “GART (peptide sequence: GDTVATLSER, peptide start residue: 966) (UniProt P22102)”, for which the log2 fold change amounted to 0.425.
